Test results reported in PubChem BioAssay (NCI).
The panel holds about 79,000 compounds, 15% with a hit somewhere; the sample as a whole holds those more often. Values without a mark were called inactive. The source made the active and inactive calls. No stated cut-off is given here; in the data, active means growth inhibition above about 70%; inactive means the rest.

test: NCI Yeast Anticancer Drug Screen. Data for the bub3 strain (AID 167); details: S. cerevisiae bub3 mutant strain, at 50.0 µM, hits give high values
In short: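 Readout: yeast growth inhibition, expressed relative to vehicle-only wells. The test organism is a mutant strain from a panel with lesions in DNA repair or checkpoint genes.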

| Compound | growth inhibition |
| --- | --- |
| C=CCCC(C)(C(=O)OCC)C(=O)OCC | 1.45% |
| C(CCC[Si]12OCCN(CCO1)CCO2)CC[Si]12OCCN(CCO1)CCO2 | -1.45% |
| C=C1C2CC[C@@]3(CC[C@@H]4[C@@]5(C)CCC[C@@]4(CN4CCO[C@H]45)[C@@H]3C2)[C@@H]1O | 11.2% |
| CCC(C)C(N)C1=NC(C(=O)NC(CC(C)C)C(=O)NC(CCC(=O)O)C(=O)NC(C(=O)NC2CCCCNC(=O)C(CC(N)=O)NC(=O)C(CC(=O)O)NC(=O)C(Cc3cnc[nH]3)NC(=O)C(Cc3ccccc3)NC(=O)C(C(C)CC)NC(=O)C(CCCN)NC2=O)C(C)CC)CS1 (stereo not given) | -15.2% |
| NC(=S)Cc1ccccn1 | -4.45% |
| Cc1ccc(/C=N/NC(N)=S)c(C)c1 | 7.15% |
| CCOC(=O)CC(C)C(C(=O)OCC)C(=O)OCC (stereo not given) | 23.6% |
| CN(C)c1nc(=NCc2ccncc2)ss1 | 5.85% |
| CN(C)C(=O)Sc1ccc(N(C)C)cc1 | 15.1% |
| Cc1nc(C)c(N2CCN(S(=O)(=O)N(Cc3ccccc3)Cc3ccccc3)CC2)c(=O)[nH]1 | -5.65% |
| CCCC1SCC(C)(C)NC1=O (stereo not given) | 7.05% |
| CCCCCCP(=O)(CCCCCC)C1CCCCC1 | 99% (active) |
| Clc1ccc(-c2nnc(-c3ccc4ccccc4c3)o2)cc1Cl | -14.9% |
| Nc1ccc(S(=O)(=O)Nc2nc3ccccc3nc2Nc2ccc(S(N)(=O)=O)cc2)cc1 | -10.3% |
| O=S1(=O)CCC(Br)c2ccccc2C1 (stereo not given) | 3.85% |
| C[N+](C)(C)CC(=O)N/N=C(/C=C/c1ccccc1)CC1OC(=O)c2ccccc21 (stereo not given) | -7.5% |
| CC(C)(C)OC(=O)Cc1c[nH]c2ccccc12 | -27.6% |
| CCOC(=O)c1noc(Oc2ccc(Cl)cc2Cl)n1 | -9.3% |
| CCN(CC)C(=O)N1C=CC(C)C=C1 | 10.9% |
| Cc1cc(C)c([N+](=O)[O-])cc1[N+](=O)[O-] | -3.4% |

| Compound | growth inhibition |
| --- | --- |
| CNC(=O)Nc1ccc(Cl)cc1C(=O)O | -13.7% |
| CC(=O)Nc1ccc(S(=O)(=O)NNC(=O)NNS(=O)(=O)c2ccc(NC(C)=O)cc2)cc1 | -7% |
| CC(=O)Nc1ccc(C(=O)NN2C(=O)C(Cl)C2c2ccccc2)cc1 (stereo not given) | -28.8% |
| N#CC(C#N)=CN1CCCCC1 | -6.35% |
| C1CSC[C@H]2COC[C@@H](CSCCS1)S2 | 9.05% |
| COC(=O)CC1(O)C=C(C)C(=O)c2ccccc21 (stereo not given) | 25.2% |
| Nc1ccc(F)cc1C(F)(F)F | -8.05% |
| O=C(c1ccc(O)c(C(=O)O)c1)c1ccc(O)c(C(=O)O)c1 | -19.9% |
| COC(=O)/C(C#N)=C1\CCC(OC)N1 (stereo not given) | -13.1% |
| CC(=O)NC1=C/C(=C/COC(C)=O)OC1=O | 5.8% |
| C=C1C(=C)C2C=CC1C1C3C(c4ccccn4)=NN=C(c4ccccn4)C3C21 (stereo not given) | 66.6% |
| Nc1nc(N)c(N=Nc2ccc(S(=O)(=O)NC(=O)c3ccccc3)cc2)c(=O)[nH]1 | -2.55% |
| CN(C)c1ccccc1CCCCCBr | -6.7% |
| O=C1[C@@H](c2ccc(Cl)cc2)[C@H]2CC=C[C@H]2N1O | -13.4% |
| COc1cc(C(=O)CCCC(=O)O)cc(OC)c1OC | 16.3% |
| C=C(C)/C=C/S(=O)c1ccccc1 (stereo not given) | -16.4% |
| Cc1ccc(C(=O)c2ccccc2)cc1C[N+](C)(C)C | -5.3% |
| COc1ccc2c(c1)C(=O)CC(C(N)=O)C2 (stereo not given) | -13.7% |
| [N-]=[N+]=Nc1c(Cc2ccccc2)c(Cl)nc2ccccc12 | 65% |
| COc1ccc(C2CC(c3ccccc3)=Nc3ccccc3S2)cc1OC (stereo not given) | 2.4% |

test: NCI Yeast Anticancer Drug Screen. Data for the mlh1 rad18 strain (AID 175); details: S. cerevisiae mlh1 rad18 strain growth inhibition; at 50.0 µM; hits give high values
In short: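 Steps: expose repair-defective yeast to compound; measure growth; express inhibition against vehicle-treated controls.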

| Compound | growth inhibition |
| --- | --- |
| C=CCCC(C)(C(=O)OCC)C(=O)OCC | -11% |
| C(CCC[Si]12OCCN(CCO1)CCO2)CC[Si]12OCCN(CCO1)CCO2 | 1.1% |
| C=C1C2CC[C@@]3(CC[C@@H]4[C@@]5(C)CCC[C@@]4(CN4CCO[C@H]45)[C@@H]3C2)[C@@H]1O | -5.5% |
| CCC(C)C(N)C1=NC(C(=O)NC(CC(C)C)C(=O)NC(CCC(=O)O)C(=O)NC(C(=O)NC2CCCCNC(=O)C(CC(N)=O)NC(=O)C(CC(=O)O)NC(=O)C(Cc3cnc[nH]3)NC(=O)C(Cc3ccccc3)NC(=O)C(C(C)CC)NC(=O)C(CCCN)NC2=O)C(C)CC)CS1 (stereo not given) | -7.3% |
| NC(=S)Cc1ccccn1 | 6.55% |
| Cc1ccc(/C=N/NC(N)=S)c(C)c1 | 16.6% |
| CCOC(=O)CC(C)C(C(=O)OCC)C(=O)OCC (stereo not given) | 14% |
| CN(C)c1nc(=NCc2ccncc2)ss1 | -16.8% |
| CN(C)C(=O)Sc1ccc(N(C)C)cc1 | -23.2% |
| Cc1nc(C)c(N2CCN(S(=O)(=O)N(Cc3ccccc3)Cc3ccccc3)CC2)c(=O)[nH]1 | 4.2% |
| CCCC1SCC(C)(C)NC1=O (stereo not given) | -2.4% |
| CCCCCCP(=O)(CCCCCC)C1CCCCC1 | 99% (active) |
| Clc1ccc(-c2nnc(-c3ccc4ccccc4c3)o2)cc1Cl | -6.2% |
| Nc1ccc(S(=O)(=O)Nc2nc3ccccc3nc2Nc2ccc(S(N)(=O)=O)cc2)cc1 | -13.6% |
| O=S1(=O)CCC(Br)c2ccccc2C1 (stereo not given) | -5.4% |
| C[N+](C)(C)CC(=O)N/N=C(/C=C/c1ccccc1)CC1OC(=O)c2ccccc21 (stereo not given) | 3.9% |
| CC(C)(C)OC(=O)Cc1c[nH]c2ccccc12 | -41.1% |
| CCOC(=O)c1noc(Oc2ccc(Cl)cc2Cl)n1 | 15.1% |
| CCN(CC)C(=O)N1C=CC(C)C=C1 | 5.5% |
| Cc1cc(C)c([N+](=O)[O-])cc1[N+](=O)[O-] | 5.15% |

| Compound | growth inhibition |
| --- | --- |
| CNC(=O)Nc1ccc(Cl)cc1C(=O)O | -7.45% |
| CC(=O)Nc1ccc(S(=O)(=O)NNC(=O)NNS(=O)(=O)c2ccc(NC(C)=O)cc2)cc1 | -10.4% |
| CC(=O)Nc1ccc(C(=O)NN2C(=O)C(Cl)C2c2ccccc2)cc1 (stereo not given) | -28.6% |
| N#CC(C#N)=CN1CCCCC1 | -17.8% |
| C1CSC[C@H]2COC[C@@H](CSCCS1)S2 | -7.9% |
| COC(=O)CC1(O)C=C(C)C(=O)c2ccccc21 (stereo not given) | -11.2% |
| Nc1ccc(F)cc1C(F)(F)F | 23% |
| O=C(c1ccc(O)c(C(=O)O)c1)c1ccc(O)c(C(=O)O)c1 | -2.85% |
| COC(=O)/C(C#N)=C1\CCC(OC)N1 (stereo not given) | -24.9% |
| CC(=O)NC1=C/C(=C/COC(C)=O)OC1=O | 8.75% |
| C=C1C(=C)C2C=CC1C1C3C(c4ccccn4)=NN=C(c4ccccn4)C3C21 (stereo not given) | 62.5% |
| Nc1nc(N)c(N=Nc2ccc(S(=O)(=O)NC(=O)c3ccccc3)cc2)c(=O)[nH]1 | -8.9% |
| CN(C)c1ccccc1CCCCCBr | 3.75% |
| O=C1[C@@H](c2ccc(Cl)cc2)[C@H]2CC=C[C@H]2N1O | -2.25% |
| COc1cc(C(=O)CCCC(=O)O)cc(OC)c1OC | 5.3% |
| C=C(C)/C=C/S(=O)c1ccccc1 (stereo not given) | -5.15% |
| Cc1ccc(C(=O)c2ccccc2)cc1C[N+](C)(C)C | 4.9% |
| COc1ccc2c(c1)C(=O)CC(C(N)=O)C2 (stereo not given) | -32% |
| [N-]=[N+]=Nc1c(Cc2ccccc2)c(Cl)nc2ccccc12 | 40.8% |
| COc1ccc(C2CC(c3ccccc3)=Nc3ccccc3S2)cc1OC (stereo not given) | 3.75% |
